From PubChem BioAssay AID651610 (Broad Institute, 2012) come the findings set out here.

Broadly, the inhibition is the drop in the measured response relative to a control, in per cent.

Where “and” joins values, the source holds several entries; their conditions need not be identical. Identical values can stand only once. About 3,900 (1.1%) of roughly 360,000 compounds were called active. Shown is part of a subset that was picked to be rich in actives. A number with no mark means an inactive call.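 Rule for the calls: active = mean replicate inhibition score of at least 50 and every replicate individually at or above 50; inconclusive = only one of the two criteria met; inactive = mean below 50 and not all replicates reaching 50.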

This assay can be described thus: inhibitors of HIV-1 Env-driven cell-cell fusion, primary screen, HeLa-JRFL effector, CEM21 target cells, luciferase (AID 651610).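 Note: 0% = plate neutral controls and 100% = maraviroc near 300 nM.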 The note with it: hits give high values; at 12.3 µM unless noted.
For `CC(C)(C)c1ccc(CN2C(=O)CN=C(c3ccccc3)c3ccccc32)cc1`, the inhibition was 86.8% (active).
To `CC(=O)C1(O)CCC2C3CCC4=C(Cl)C(=O)CCC4(C)C3CCC21C` (stereo not given) belongs 16.9%; to `CS(=O)(=O)N1CCC2CCNC2C1` (stereo not given), -7.16%.
On to `C[C@@H]1CN([C@H](C)CO)C(=O)CCCn2cc(nn2)CO[C@@H]1CN(C)C(=O)Oc1cccc2ccccc12`, for which the inhibition is 0.664% [at 16.7 µM].
Consider `O=C(O)[C@H]1[C@H](CO)[C@H]2Cn3c(ccc(-c4ccccc4F)c3=O)[C@@H]1N2C(=O)c1cccnc1`, for which the inhibition was -4.52% [at 16.7 µM].
The figure for `O=S(=O)(c1ccccc1)N1CCC2CCNC2C1` (stereo not given) is -11.9%; for `COC(=O)C[C@@H]1CC[C@@H]2NC[C@@H](O)COC[C@H]2O1` it is -11.9% [at 16.7 µM].
The figure for `O=C(c1ccccc1)C(O)(CN1CCCCC1)c1ccccc1` (stereo not given) is 8.44%.
Take `CCC(C)(O)C(=O)OC1C(=O)OC2CC3C(C)=CC(=O)C(O)C3(C)C3C4(O)OCC23C1C(C)C4O` (stereo not given): the inhibition is 75.7% (active).
As to `CCCCCCCCCCCCn1ccc(=N)cc1`, the inhibition is 69% (active).
For the compound `C[C@H](CO)N1C[C@H](C)[C@H](CN(C)C(=O)Oc2ccc3ccccc3c2)OCc2cnnn2CCCC1=O`, the inhibition was -15.9% [at 16.7 µM].
For the compound `O=C(O)[C@@H]1[C@@H](CO)[C@@H]2Cn3c(ccc(-c4ccccc4F)c3=O)[C@H]1N2C(=O)c1cccnc1`, the inhibition was 1.12% [at 16.7 µM].
Turning to `CCOC(=O)[C@@H]1[C@@H]2NC(=O)N[C@@]1(C)Oc1ccccc12`, the inhibition was -2.84% [at 16.7 µM] and -0.731% [at 16.7 µM].
The figure for `O=C1CC(=O)N(Cc2ccccc2)C(=O)N1CCCCCCN1C(=O)CC(=O)N(Cc2ccccc2)C1=O` is -2.61%.
`Cc1cc(N2CCNC[C@@H]2C)ccc1N1CC[C@H](O)C1`: the inhibition was 0.23%.
